Reference: PubChem BioAssay (EPA / NIEHS)
Where “and” joins values, the source holds several entries; their conditions need not be identical. Equal values may be shown once. A structure can be active in one record and inactive in another. Calls of active or inactive are those of the source. The calls were made as follows: active = hit-call score of the fitted dose curve at least 0.9, where 1 is the maximum; inactive = score below 0.9.

How the values were obtained:
[1] = read-out: Vascular cell adhesion molecule 1 (VCAM1), VCAM1 (gene 7412); test: BSK_4H_VCAM1: BioMAP Diversity Plus: 4H Assay for Vascular cell adhesion molecule 1 (VCAM1) Biomarker Activity (AID 2283033); settings: primary human endothelial cells (HUVEC); actives raise or lower the signal;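 as to outcome: cell-surface VCAM-1 protein measured by ELISA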
Outline: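 Primary human umbilical vein endothelial cells were exposed to chemicals for 24 h, after which VCAM-1 was quantified by ELISA. Responses were fitted bidirectionally against DMSO as negative control and activity baseline.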

[2] = read-out: Interferon-gamma inducible Protein 10 (IP10), CXCL10 (gene 3627); test: BSK_BE3C_IP10: BioMAP Diversity Plus: BE3C Assay for Interferon-gamma inducible Protein 10 (IP10) Biomarker Activity (AID 2283034); settings: primary human bronchial epithelial cells; actives raise or lower the signal
Outline: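 Human primary bronchial epithelial cells were exposed to chemicals for 24 hours, after which IP-10 levels were measured by ELISA. Data were fitted bidirectionally against DMSO, which served as the negative control and activity baseline.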

[3] = read-out: Monokine induced gamma interferon (MIG), CXCL9 (gene 4283); test: BSK_BE3C_MIG: BioMAP Diversity Plus: BE3C Assay for Monokine induced gamma interferon (MIG) Biomarker Activity (AID 2283035); settings: primary human bronchial epithelial cells; actives raise or lower the signal;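 as to outcome: MIG protein measured by ELISA in BE3C cultures after 24 h of dosing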
Outline: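 MIG level was determined by ELISA after 24 h chemical treatment of primary human bronchial epithelial cells. Values were fitted bidirectionally with DMSO as the negative control and activity baseline.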

[4] = read-out: Transforming growth factor beta 1 (TGFb1), TGFB1 (gene 7040); test: BSK_BE3C_TGFb1: BioMAP Diversity Plus: BE3C Assay for Transforming growth factor beta 1 (TGFb1) Biomarker Activity (AID 2283036); settings: primary human bronchial epithelial cells; actives raise or lower the signal
Outline: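 Human primary bronchial epithelial cells (BE3C system) were dosed with chemical and TGF-b1 levels measured by ELISA at 24 h. Activity was fitted bidirectionally relative to DMSO negative control as baseline.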

[5] = read-out: Plasminogen activator inhibitor-1 (PAI1), SERPINE1 (gene 5054); test: BSK_BE3C_PAI1: BioMAP Diversity Plus: BE3C Assay for Plasminogen activator inhibitor-1 (PAI1) Biomarker Activity (AID 2283037); settings: primary human bronchial epithelial cells; actives raise or lower the signal
Outline: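 Human primary bronchial epithelial cells were exposed to chemical for 24 h, then PAI-1 was quantified by ELISA. Activity was fitted bidirectionally relative to the DMSO negative control baseline.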

[6] = read-out: urokinase plasminogen activator (uPA), PLAU (gene 5328); test: BSK_BE3C_uPA: BioMAP Diversity Plus: BE3C Assay for urokinase plasminogen activator (uPA) Biomarker Activity (AID 2283038); settings: primary human bronchial epithelial cells; actives raise or lower the signal;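 as to outcome: uPA protein level quantified by ELISA in cell cultures; uPA read one day after compound addition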
Outline: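 Using confluent primary human lung bronchial epithelial cultures, we dosed chemicals, waited 24 h, then ran a uPA ELISA, fitting bidirectionally against DMSO.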

[7] = read-out: Urokinase-type plasminogen activator receptor (uPAR), PLAUR (gene 5329); test: BSK_BE3C_uPAR: BioMAP Diversity Plus: BE3C Assay for Urokinase-type plasminogen activator receptor (uPAR) Biomarker Activity (AID 2283039); settings: primary human bronchial epithelial cells; actives raise or lower the signal;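 as to outcome: uPAR protein level measured by ELISA on the cells; cells exposed to compound for one day before measurement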
Outline: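 Primary human bronchial epithelial cells were dosed with chemical and harvested 24 h later; uPAR was quantified by ELISA. Activity was fitted bidirectionally against DMSO as negative control and baseline.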

[8] = read-out: Interleukin-6 (IL6), IL6 (gene 3569); test: BSK_CASM3C_IL6: BioMAP Diversity Plus: CASM3C Assay for Interleukin-6 (IL6) Biomarker Activity for (AID 2283040); settings: primary human coronary artery smooth muscle cells; actives raise or lower the signal
[9] = read-out: Tissue plasminogen activator (tPA), PLAT (gene 5327); test: BSK_BE3C_tPA: BioMAP Diversity Plus: BE3C Assay for Tissue plasminogen activator (tPA) Biomarker Activity (AID 2283041); settings: primary human bronchial epithelial cells; actives raise or lower the signal;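 as to outcome: tPA level quantified by ELISA one day after compound addition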
Outline: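 Human primary bronchial epithelial cells were dosed with chemical and tPA biomarker levels measured by ELISA 24 hours later. Activity was fitted bidirectionally against DMSO as negative control and baseline.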

[10] = read-out: Interleukin-8 (IL8), CXCL8 (gene 3576); test: BSK_CASM3C_IL8: BioMAP Diversity Plus: CASM3C Assay for Interleukin-8 (IL8) Biomarker Activity (AID 2283042); settings: primary human coronary artery smooth muscle cells; actives raise or lower the signal;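 also: IL-8 protein level quantified by ELISA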

With `Cc1ccc(C)c(O)c1` the outcome [1] was “inactive”, the outcome [2] was “inactive” and the outcome [3] was “inactive”. For the same compound, the outcome [4] was “inactive”, the outcome [5] was “inactive” and the outcome [6] was “inactive”. The outcome [7] was “inactive”, the outcome [8] was “inactive” and the outcome [9] was “inactive”. For the same compound, the outcome [10] was “inactive”.

In the case of `CCCCC(CC)COC(=O)CCCCCCCCC(=O)OCC(CC)CCCC` (configuration not stated), the outcome [1] is reported as “inactive”, the outcome [2] is reported as “inactive” and the outcome [3] is reported as “inactive”. The outcome [4] was “inactive”, the outcome [5] was “inactive” and the outcome [6] was “inactive”. The outcome [7] was “inactive”, the outcome [8] was “inactive” and the outcome [9] was “inactive”. For the same compound, the outcome [10] was “inactive”.

`O=C1OC(=O)C2C3C=CC(C3)C12` (configuration not stated) was tested, and the outcome [1] was “inactive”, the outcome [2] was “inactive” and the outcome [3] was “inactive”. For the same compound, the outcome [4] was “inactive”, the outcome [5] was “inactive” and the outcome [6] was “inactive”. For the same compound, the outcome [7] was “inactive”, the outcome [8] was “inactive” and the outcome [9] was “inactive”. The outcome [10] was “inactive”.

For `CCNc1ccccc1`, the outcome [1] was “inactive”, the outcome [2] was “inactive” and the outcome [3] was “inactive”. The outcome [4] was “inactive”, the outcome [5] was “inactive” and the outcome [6] was “inactive”. For the same compound, the outcome [7] was “inactive”, the outcome [8] was “inactive” and the outcome [9] was “inactive”. The outcome [10] was “inactive”.

In the case of `O=c1[nH]c2ccc(S(=O)CCN3CCC(Cc4ccc(F)cc4)CC3)cc2o1` (configuration not stated), the AC50 [1] is reported as 15.3 µM (active), the outcome [2] is reported as “inactive” and the outcome [3] is reported as “inactive”. The outcome [4] was “inactive”, the outcome [5] was “inactive” and the outcome [6] was “inactive”. The outcome [7] was “inactive”, the outcome [8] was “inactive” and the outcome [9] was “inactive”. The outcome [10] was “inactive”.

In the case of `CCOCCO`, the outcome [1] is reported as “inactive”, the outcome [2] is reported as “inactive” and the outcome [3] is reported as “inactive”. For the same compound, the outcome [4] was “inactive”, the outcome [5] was “inactive” and the outcome [6] was “inactive”. The outcome [7] was “inactive”, the outcome [8] was “inactive” and the outcome [9] was “inactive”. For the same compound, the outcome [10] was “inactive”.

With `CCn1nc(Cc2ccccc2)cc1C1CCN(C[C@H]2C[C@H](N(C)[C@@H](C(=O)O)C(C)C)C[C@@H]2c2cccc(F)c2)CC1` the outcome [1] was “inactive”, the outcome [2] was “inactive” and the outcome [3] was “inactive”. The outcome [4] was “inactive”, the outcome [5] was “inactive” and the outcome [6] was “inactive”. The outcome [7] was “inactive”, the outcome [8] was “inactive” and the outcome [9] was “inactive”. For the same compound, the outcome [10] was “inactive”.

`C1N2CN3CN1CN(C2)C3` was tested, and the outcome [1] was “inactive”, the outcome [2] was “inactive” and the outcome [3] was “inactive”. For the same compound, the outcome [4] was “inactive”, the outcome [5] was “inactive” and the outcome [6] was “inactive”. For the same compound, the outcome [7] was “inactive”, the outcome [8] was “inactive” and the outcome [9] was “inactive”. For the same compound, the outcome [10] was “inactive”.

`CC(C)=CCCC(C)=CC=O` was tested, and the outcome [1] was “inactive”, the outcome [2] was “inactive” and the outcome [3] was “inactive”. The outcome [4] was “inactive”, the outcome [5] was “inactive” and the outcome [6] was “inactive”. For the same compound, the outcome [7] was “inactive”, the outcome [8] was “inactive” and the outcome [9] was “inactive”. For the same compound, the outcome [10] was “inactive”.

`Nc1nc2ncc(CNc3ccc(C(=O)N[C@@H](CCC(=O)O)C(=O)O)cc3)nc2c(=O)[nH]1` was tested, and the outcome [1] was “inactive”, the outcome [2] was “inactive” and the outcome [3] was “inactive”. For the same compound, the outcome [4] was “inactive”, the outcome [5] was “inactive” and the outcome [6] was “inactive”. The outcome [7] was “inactive”, the outcome [8] was “inactive” and the outcome [9] was “inactive”. For the same compound, the outcome [10] was “inactive”.

In the case of `Cc1c(-c2cccnc2)c2ccccc2n1CCCCC(=O)O`, the outcome [1] is reported as “inactive”, the outcome [2] is reported as “inactive” and the outcome [3] is reported as “inactive”. For the same compound, the outcome [4] was “inactive”, the outcome [5] was “inactive” and the outcome [6] was “inactive”. The outcome [7] was “inactive”, the outcome [8] was “inactive” and the outcome [9] was “inactive”. The outcome [10] was “inactive”.

`COc1cccc(-c2ccc(/C=C\CN3CCCCCC3)cc2Cl)c1` was tested, and the AC50 [1] was 28.4 µM (active), the AC50 [2] was 27.9 µM (active) and the AC50 [3] was 32.7 µM (active). The AC50 [4] was 25.8 µM (active), the outcome [5] was “inactive” and the AC50 [6] was 23.6 µM (active). For the same compound, the AC50 [7] was 25.2 µM (active), the outcome [8] was “inactive” and the AC50 [9] was 29.2 µM (active). The outcome [10] was “inactive”.

For `CCCCCCCCO`, the outcome [1] was “inactive”, the outcome [2] was “inactive” and the outcome [3] was “inactive”. For the same compound, the outcome [4] was “inactive”, the outcome [5] was “inactive” and the outcome [6] was “inactive”. The outcome [7] was “inactive”, the outcome [8] was “inactive” and the outcome [9] was “inactive”. The outcome [10] was “inactive”.

`Cn1c(=O)cc(Oc2ccc(F)cc2F)c2cnc(NCC(C)(C)O)nc21` was tested, and the outcome [1] was “inactive”, the outcome [2] was “inactive” and the outcome [3] was “inactive”. The outcome [4] was “inactive”, the AC50 [5] was 9.04 µM (active) and the outcome [6] was “inactive”. For the same compound, the outcome [7] was “inactive”, the AC50 [8] was 5.13 µM (active) and the outcome [9] was “inactive”. The AC50 [10] was 3.16 µM (active).

For `Cc1ccc(O)cc1`, the outcome [1] was “inactive”, the outcome [2] was “inactive” and the outcome [3] was “inactive”. The outcome [4] was “inactive”, the outcome [5] was “inactive” and the outcome [6] was “inactive”. The outcome [7] was “inactive”, the outcome [8] was “inactive” and the outcome [9] was “inactive”. For the same compound, the outcome [10] was “inactive”.

With `NC(=O)NO` the outcome [1] was “inactive”, the outcome [2] was “inactive” and the outcome [3] was “inactive”. The outcome [4] was “inactive”, the outcome [5] was “inactive” and the outcome [6] was “inactive”. For the same compound, the outcome [7] was “inactive”, the outcome [8] was “inactive” and the outcome [9] was “inactive”. The outcome [10] was “inactive”.

For `O=C(O)CC(O)C(=O)O` (configuration not stated), the outcome [1] was “inactive”, the outcome [2] was “inactive” and the outcome [3] was “inactive”. For the same compound, the outcome [4] was “inactive”, the outcome [5] was “inactive” and the outcome [6] was “inactive”. For the same compound, the outcome [7] was “inactive”, the outcome [8] was “inactive” and the outcome [9] was “inactive”. The outcome [10] was “inactive”.

In the case of `Cn1cnc([N+](=O)[O-])c1Sc1ncnc2nc[nH]c12`, the AC50 [1] is reported as 8.19 µM (active) and 9.52 µM (active), the outcome [1] is reported as “inactive” and the outcome [2] is reported as “inactive”. For the same compound, the outcome [3] was “inactive”, the outcome [4] was “inactive” and the outcome [5] was “inactive”. For the same compound, the outcome [6] was “inactive”, the outcome [7] was “inactive” and the outcome [8] was “inactive”. For the same compound, the AC50 [9] was 6.7 µM (active), the outcome [9] was “inactive” and the outcome [10] was “inactive”.

`CC1=CC(=O)CC(C)(C)C1` was tested, and the outcome [1] was “inactive”, the outcome [2] was “inactive” and the outcome [3] was “inactive”. The outcome [4] was “inactive”, the outcome [5] was “inactive” and the outcome [6] was “inactive”. For the same compound, the outcome [7] was “inactive”, the outcome [8] was “inactive” and the outcome [9] was “inactive”. For the same compound, the outcome [10] was “inactive”.

With `CC[C@H]1OC(=O)[C@H](C)[C@@H](O[C@H]2C[C@@](C)(OC)[C@@H](O)[C@H](C)O2)[C@H](C)[C@@H](O[C@@H]2O[C@H](C)C[C@H](N(C)C)[C@H]2O)[C@](C)(O)C[C@@H](C)C(=O)[C@H](C)[C@@H](O)[C@]1(C)O` the outcome [1] was “inactive”, the outcome [2] was “inactive” and the outcome [3] was “inactive”. The outcome [4] was “inactive”, the outcome [5] was “inactive” and the outcome [6] was “inactive”. The outcome [7] was “inactive”, the outcome [8] was “inactive” and the outcome [9] was “inactive”. For the same compound, the outcome [10] was “inactive”.

For `Nc1cccc(N)c1`, the outcome [1] was “inactive”, the outcome [2] was “inactive” and the outcome [3] was “inactive”. For the same compound, the outcome [4] was “inactive”, the outcome [5] was “inactive” and the outcome [6] was “inactive”. For the same compound, the outcome [7] was “inactive”, the outcome [8] was “inactive” and the outcome [9] was “inactive”. For the same compound, the outcome [10] was “inactive”.

In the case of `COC(=O)c1ccccc1O`, the outcome [1] is reported as “inactive”, the outcome [2] is reported as “inactive” and the outcome [3] is reported as “inactive”. For the same compound, the outcome [4] was “inactive”, the outcome [5] was “inactive” and the outcome [6] was “inactive”. For the same compound, the outcome [7] was “inactive”, the outcome [8] was “inactive” and the outcome [9] was “inactive”. The outcome [10] was “inactive”.
